Apoferritin bind – qHTS Assay for Identification of Novel General Anesthetics. Ferritin light chain (Equus caballus), P02791. apoferritin/1-aminoanthracene competitive binding, fluorescence. Potency, µM (highest dose often 77.5 µM), for inactives: at the highest dose activity change, negative = displacement, most hits filed as inhibitors. 350,000 tested, 0.074% active. AID 485281, 2010; also: potency is read from the fitted curve at half-maximal effect; % is scaled to controls: 0 for no effect and ±100 for the full control effect; nearly all actives have a fitted effect of over 20% in size
Target sequence (P02791 2-175 limits assumed): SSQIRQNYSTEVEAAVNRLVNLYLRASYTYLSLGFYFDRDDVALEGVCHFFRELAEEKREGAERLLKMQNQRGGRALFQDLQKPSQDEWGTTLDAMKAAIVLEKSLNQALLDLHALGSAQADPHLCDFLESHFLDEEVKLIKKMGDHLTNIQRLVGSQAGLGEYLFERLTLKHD
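Read-out: endpoint 1-AMA fluorescence, excitation 380 nm and emission 535 nm, after compounds sit 10 min at room temperature with 10 uM horse-spleen apoferritin in 50% saturated 1-AMA/PBS. Values come from four-parameter Hill fits.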
A549 tox-1 – Nrf2 qHTS screen for inhibitors: counterscreen for cytotoxicity; A549 ARE-Fluc cells, CellTiter-Fluor viability, 18-24 h; Potency, µM (top dose mostly 46 µM), for the others: at the top dose activity change, negative = cytotoxicity, usual class: inhibitors; 390,000 tested, 0.16% active; AID 504648, 2011; also: potency is read from the fitted curve at half-maximal effect; % is scaled to controls: 0 for no effect and ±100 for the full control effect
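A549 ARE_Fluc cells in 5% FBS OPTI-MEM were exposed to compounds in concentration-response for 18-24 h at 37 deg C. Viability was read by CellTiter-Fluor fluorescence (Ex 405/Em 525) after 30 min, before the luciferase read.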
Giardia kill – Small Molecules that selectively kill Giardia lamblia: qHTS; Giardia lamblia trophozoite viability; activity change, % at 7.66 µM, hits read low; 340,000 tested, 0.15% active; AID 540267, 2011; in the data active = activity change below about -80%; inconclusive = between about -30% and that limit;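 also: parasites exposed to compound for two days anaerobically before the ATP read; % is scaled to controls: 0 for no effect and ±100 for the full control effect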
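Viability, read as ATP luminescence: trophozoites at 100 cells/well, compound added, 48 hrs anaerobic at 37 deg C, then 15-30 min room-temperature development before reading.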
Nrf2 activator – qHTS of Nrf2 Activators | AREc32 ARE-luciferase reporter (MCF7-derived line), luminescence, 24 h | Potency, µM (doses to about 46.1 µM), for the others: top-dose activation, most hits filed as activators | 410,000 tested, 0.31% active; also: potency is read from the fitted curve at half-maximal effect; % of control where 0% means no effect; nearly all actives have a fitted effect of over 65% in size
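Cells of the AREc32 ARE-luciferase line are plated in OPTI-MEM containing 5% FBS and left overnight at 37 deg C. Compounds are pinned in, incubation continues 24 hr, and firefly luciferase signal is then measured.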
IDH1 R132H inh – qHTS for Inhibitors of mutant isocitrate dehydrogenase 1 (IDH1): qHTS | Potency, µM (series often up to 76.6 µM), without a hit: at the highest dose activity change, negative = inhibition, most hits filed as inhibitors | IDH1-R132H enzyme, NADPH consumption, diaphorase/resazurin fluorescence | Isocitrate dehydrogenase [NADP] cytoplasmic (Homo sapiens), O75874 | AID 602179, 2012 | 390,000 tested, 0.093% active; also: potency is read from the fitted curve at half-maximal effect; % is scaled to controls: 0 for no effect and ±100 for the full control effect; nearly all actives have a fitted effect of over 65% in size
Target sequence (O75874 whole entry R132H, stated change not applied): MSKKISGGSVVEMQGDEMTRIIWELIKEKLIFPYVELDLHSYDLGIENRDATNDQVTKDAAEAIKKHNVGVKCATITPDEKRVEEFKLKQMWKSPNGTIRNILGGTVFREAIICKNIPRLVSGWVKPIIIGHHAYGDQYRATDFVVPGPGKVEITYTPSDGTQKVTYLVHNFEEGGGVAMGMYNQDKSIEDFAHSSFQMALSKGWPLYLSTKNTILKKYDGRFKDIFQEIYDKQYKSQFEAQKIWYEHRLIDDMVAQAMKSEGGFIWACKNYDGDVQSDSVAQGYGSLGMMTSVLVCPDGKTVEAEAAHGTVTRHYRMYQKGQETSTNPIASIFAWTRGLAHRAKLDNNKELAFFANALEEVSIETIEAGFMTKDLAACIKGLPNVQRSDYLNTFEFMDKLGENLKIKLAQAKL
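IDH1-R132H (0.5 ug/mL) preincubated 30 min with compound, then NADPH (0.016 mM) and alpha-KG (2 mM) added; 80 min at RT, pH 7.5. Remaining NADPH coupled via diaphorase/resazurin to fluorescence (540/590 nm); concentration-response curves normalized to no-enzyme control.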
Nrf2 block – Nrf2 qHTS screen for inhibitors. Potency, µM (series often up to 46 µM), for inactives: at the highest dose activity change, negative = inhibition, most hits filed as inhibitors. 360,000 tested, 2.1% active. A549 ARE-Fluc reporter, luciferase luminescence, 18-24 h; also: potency is read from the fitted curve at half-maximal effect; % is scaled to controls: 0 for no effect and ±100 for the full control effect; nearly all actives have a fitted effect of over 60% in size
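Concentration-response testing used A549 ARE_Fluc cells at 5000 cells/well. Following an 18-24 h compound incubation, viability was read by fluorescence (Ex 405/Em 525) and luciferase output by luminescence.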
FLuc counter 3 – Nrf2 qHTS screen for inhibitors: Purified Fluc Biochemical Counterscreen for Hit Validation; shares compounds with Nrf2 block; purified firefly luciferase, luminescence inhibition; Potency, µM (highest dose often 57.5 µM), for inactives: top-dose activity change, negative = inhibition, hits mostly inhibitors; 1,400 tested, 4% active; AID 720522, 2013; also: potency is read from the fitted curve at half-maximal effect; % is scaled to controls: 0 for no effect and ±100 for the full control effect; nearly all actives have a fitted effect of over 65% in size
A549 tox-2 – Nrf2 qHTS screen for inhibitors: A549 ARE-Fluc Cytotoxicity Counterscreen for Hit Validation; shares compounds with Nrf2 block; A549 ARE-Fluc cells, cytotoxicity counterscreen; Potency, µM (top dose mostly 46.1 µM), without a hit: at the top dose activity change, negative = cytotoxicity, most hits filed as inhibitors; 1,400 tested, 2% active; AID 720523, 2013;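 also: potency is read from the fitted curve at half-maximal effect; cells exposed to compounds for 18 to 24 hours; % is scaled to controls: 0 for no effect and ±100 for the full control effect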
ARE-Fluc inh – Nrf2 qHTS screen for inhibitors: Nrf2 A549 ARE-Fluc Confirmation Assay for Hit Validation; Potency, µM (titrated, usually from 46.1 µM), for inactives: at the top dose activity change, negative = inhibition, most hits filed as inhibitors; AID 720524, 2013; A549 ARE-firefly luciferase reporter, luminescence; shares compounds with Nrf2 block; 1,400 tested, 74% active; also: potency is read from the fitted curve at half-maximal effect; % is scaled to controls: 0 for no effect and ±100 for the full control effect; nearly all actives have a fitted effect of over 65% in size
* = called active by the depositor; ? = inconclusive; . = no result shown. In the library only some 2.3% were active in any assay of this set; here they are far more common. Unless noted, calls follow the shape of the dose curve; as a rule, active = well fitted curve in the direction sought with a large enough effect; inconclusive = small, poorly fitted or top-dose-only effect, or another doubt; inactive = no such curve, though single readings can be large; an effect the other way counts as inactive or inconclusive.

SMILES	Apoferritin bind	A549 tox-1	Giardia kill	Nrf2 activator	IDH1 R132H inh	Nrf2 block	FLuc counter 3	A549 tox-2	ARE-Fluc inh
Cc1nn(C)c(C)c1NC(=O)COc1ccc(Cl)cc1Br	.	-12.3%	13.3	0.3%	2.3%	8.2µM*	-9.9%	-6.7%	7.31µM*
COc1ccc(C2=C(c3ccc([N+](=O)[O-])cc3)C(=O)OC2)cc1	-10.4%	-1.2%	9.3	-0.1%	-5.6%	-2.4%	.	.	.
O=C(CSC1=NCCS1)Nc1ccnc2ccccc12	-7.8%	-14.6%	-5.4	11.2%	-0.5%	5.17µM*	-2.3%	-10.8%	7.31µM*
COc1ccc(/C=N/NS(=O)(=O)c2ccccc2)cc1OC(=O)c1ccc(C)cc1	-5.8%	-8.6%	7.9	-2.9%	-21.6%	9.2µM*	1.1%	-0.7%	7.31µM*
Cc1sc2ncnc(N/N=C/c3cccc(O)c3)c2c1C	-2.8%	-5.1%	-27.3	8.1%	4.3%	-4.5%	.	.	.
O=c1c2ccccc2nc2n1CCO2	4.3%	6.7%	-2.2	-1.0%	3.7%	1.4%	.	.	.
N#Cc1cccc(OC2=NS(=O)(=O)c3ccccc32)c1	.	10.1%	.	.	.	11.3%	.	.	.
CC(=NNC(=S)N1CC2CCC(CC2)C1)c1ccncn1	.	16.4µM*	-17.9	15.3%	2.3%	1.3µM*	10.7µM*	?	0.366µM*
O=C(c1ccc(N2C(=O)c3ccccc3C2=O)cc1)N1CCN(S(=O)(=O)c2ccccc2F)CC1	.	.	.	-0.8%	-4.6%	.	.	.	.
Cc1ccc(CN2C(=O)N/C(=C\c3cccn3-c3cccc(C(=O)O)c3)C2=O)cc1	?	?	-9.5	-0.3%	17.0%	2.59µM*	-23.1%	-8.8%	-8.0%
CC(=O)OCC(=O)C1(O)CCC2C3CCC4=CC(=O)C=CC4(C)C3C(O)CC21C (stereo unspecified)	-2.1%	-1.3%	36.6	-0.2%	-4.1%	0.0291µM*	1.4%	-5.6%	0.058µM*
COc1cc(/C=C(/C(=O)O)c2ccc(-c3ccccc3)cc2)cc(OC)c1OC	-8.7%	-10.4%	13.0	-0.4%	-12.5%	4.1%	.	.	.
O=C(O)CCSc1nnc(-c2ccc(Cl)cc2Cl)o1	5.2%	-4.0%	.	-4.3%	6.5%	0.058µM*	3.01µM*	-0.4%	0.184µM*
Clc1ccc(OCCN2CCN(c3ncnc4sccc34)CC2)cc1	-10.0%	-4.7%	-4.0	-0.7%	7.8%	0.259µM*	2.1%	-6.1%	0.461µM*

Screening data (PubChem BioAssay)
